Data taken from PubChem BioAssay (NCATS).
For some assays here: Entries with a potency or affinity are not part of this list. Activity calls are given as the source filed them.

Tests used:
[1] = Ebola virus entry assay, blue channel fluorescence
[2] = Ebola virus entry assay, green fluorescence channel
[3] = Ebola virus entry assay, ratio channel readout
[4] = Ebola virus entry assay, ratio channel
[5] = Ebola virus entry assay, green channel fluorescence
[6] = Ebola virus entry assay, blue channel fluorescence; remark: listed apart in the source
[7] = Ebola virus entry assay, reporter ratio channel; AC50: Channel type: primary unless noted; outcome: Channel type: primary unless noted
[8] = Ebola virus entry assay, blue channel (ratio component)
[9] = Ebola virus entry reporter assay, green channel fluorescence
[10] = Ebola virus entry cell assay, ratio channel
[11] = Ebola virus entry assay, blue channel fluorescence; remark: listed apart in the source
[12] = qHTS profiling of the MIPE4 collection as inhibitors of Plasmodium falciparum (DD2) proliferation (AID 743345); details: P. falciparum Dd2 in erythrocytes, SYBR Green DNA, 72 h; at 28.5 µM (top of the series) unless noted
In short: (§1)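 Erythrocytes infected with P. falciparum (0.3% parasitemia, 2.5% hematocrit) incubated with compounds 72 h at 37 C, 5% CO2. Lysis with saponin/Triton buffer containing SYBR Green I, overnight at room temperature in the dark; DNA fluorescence (485/535 nm) normalised to 0.29 uM artemisinin and DMSO.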

[13] = qHTS profiling of the MIPE4 collection as inhibitors of Plasmodium falciparum (DD2) proliferation (Rep 2) (AID 743346); details: P. falciparum Dd2 in erythrocytes, SYBR Green DNA, 72 h; at 28.5 µM (top of the series) unless noted
In short: as §1

[14] = qHTS profiling of the MIPE4 collection as inhibitors of Plasmodium falciparum (HB3) proliferation (AID 743347);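 note: plate controls were DMSO vehicle wells for no effect and artemisinin wells for full effect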; details: P. falciparum HB3 in erythrocytes, SYBR Green DNA, 72 h; at 28.5 µM (top of the series) unless noted
In short: as §1

SMILES: C[N+]1(C)CCCC(OC(=O)C(O)(c2ccccc2)c2ccccc2)C1 (stereo unspecified)
- outcome [1]: inactive
- outcome [2]: inactive
- outcome [3]: inactive
- outcome [4]: inactive
- outcome [5]: inactive
- outcome [6]: inactive
- outcome [7]: inactive
- outcome [8]: inactive
- outcome [9]: inactive
- outcome [10]: inactive

SMILES: CCN1CC(CCN2CCOCC2)C(c2ccccc2)(c2ccccc2)C1=O (stereo unspecified)
- outcome [1]: inactive
- outcome [2]: inactive
- outcome [3]: inactive
- outcome [4]: inactive
- outcome [5]: inactive
- outcome [6]: inactive
- outcome [7]: inactive
- outcome [8]: inactive
- outcome [10]: inactive

SMILES: C[C@](N)(Cc1ccc(O)cc1)C(=O)O
- outcome [1]: inactive
- outcome [2]: inactive
- outcome [3]: inactive
- outcome [11]: inactive
- outcome [4]: inactive
- outcome [5]: inactive
- outcome [6]: inactive
- outcome [7]: inactive
- outcome [8]: inactive
- outcome [10]: inactive

SMILES: NS(=O)(=O)c1cc2c(cc1C(F)(F)F)NC(Cc1ccccc1)NS2(=O)=O (stereo unspecified)
- outcome [1]: inactive
- outcome [2]: inactive
- outcome [3]: inactive
- outcome [11]: inactive
- outcome [4]: inactive
- outcome [5]: inactive
- outcome [6]: inactive
- outcome [7]: inactive
- outcome [8]: inactive
- outcome [10]: inactive

SMILES: CCS(=O)(=O)CCn1c([N+](=O)[O-])cnc1C
- outcome [1]: inactive
- outcome [2]: inactive
- outcome [3]: inactive
- outcome [11]: inactive
- outcome [5]: inactive
- outcome [6]: inactive
- outcome [7]: inactive
- outcome [8]: inactive
- outcome [9]: inactive
- outcome [10]: inactive

SMILES: CCc1cc(C(N)=S)ccn1
- outcome [1]: inactive
- outcome [2]: inactive
- outcome [3]: inactive
- outcome [11]: inactive
- outcome [4]: inactive
- outcome [5]: inactive
- outcome [6]: inactive
- outcome [7]: inactive
- outcome [8]: inactive
- outcome [10]: inactive

SMILES: NCCCCCC(=O)O
- outcome [1]: inactive
- outcome [2]: inactive
- outcome [3]: inactive
- outcome [11]: inactive
- outcome [4]: inactive
- outcome [5]: inactive
- outcome [6]: inactive
- outcome [7]: inactive
- outcome [10]: inactive

SMILES: C=CCN1C[C@H](C(=O)N(CCCN(C)C)C(=O)NCC)C[C@@H]2c3cccc4[nH]cc(c34)C[C@H]21
- outcome [1]: inactive
- outcome [2]: inactive
- outcome [3]: inactive
- outcome [11]: inactive
- outcome [4]: inactive
- outcome [5]: inactive
- outcome [7]: inactive
- outcome [8]: inactive
- AC50 [10]: 15.8 µM (active)

SMILES: C#CCN[C@@H]1CCc2ccccc21
- outcome [1]: inactive
- outcome [2]: inactive
- outcome [3]: inactive
- outcome [11]: inactive
- outcome [4]: inactive
- outcome [5]: inactive
- outcome [6]: inactive
- outcome [7]: inactive
- outcome [8]: inactive
- outcome [9]: inactive
- outcome [10]: inactive

SMILES: Clc1ccc2nsnc2c1NC1=NCCN1
- outcome [1]: inactive
- outcome [2]: inactive
- outcome [3]: inactive
- outcome [11]: inactive
- outcome [5]: inactive
- outcome [6]: inactive
- outcome [7]: inactive
- outcome [8]: inactive
- outcome [10]: inactive

SMILES: CCn1cc(C(=O)O)c(=O)c2cc(F)c(N3CCNC(C)C3)c(F)c21 (stereo unspecified)
- outcome [1]: inactive
- outcome [2]: inactive
- outcome [3]: inactive
- outcome [11]: inactive
- outcome [4]: inactive
- outcome [5]: inactive
- outcome [6]: inactive
- outcome [7]: inactive
- outcome [8]: inactive
- outcome [10]: inactive

SMILES: Nc1ccc(S(=O)(=O)c2ccc(N)cc2)cc1
- outcome [1]: inactive
- outcome [2]: inactive
- outcome [3]: inactive
- outcome [11]: inactive
- outcome [5]: inactive
- outcome [6]: inactive
- outcome [7]: inactive
- outcome [8]: inactive
- outcome [9]: inactive
- outcome [10]: inactive

SMILES: O=C(N[C@H](CO)[C@H](O)c1ccc([N+](=O)[O-])cc1)C(Cl)Cl
- outcome [1]: inactive
- outcome [2]: inactive
- outcome [3]: inactive
- outcome [4]: inactive
- outcome [5]: inactive
- outcome [6]: inactive
- outcome [7]: inactive
- outcome [8]: inactive
- outcome [9]: inactive
- outcome [10]: inactive

SMILES: CN1C(CSCC(F)(F)F)Nc2cc(Cl)c(S(N)(=O)=O)cc2S1(=O)=O (stereo unspecified)
- outcome [1]: inactive
- outcome [2]: inactive
- outcome [3]: inactive
- outcome [11]: inactive
- outcome [4]: inactive
- outcome [5]: inactive
- outcome [6]: inactive
- outcome [7]: inactive
- outcome [8]: inactive
- outcome [10]: inactive

SMILES: O=C1CN(/N=C/c2ccc([N+](=O)[O-])o2)C(=O)N1
- outcome [1]: inactive
- outcome [2]: inactive
- outcome [3]: inactive
- outcome [11]: inactive
- outcome [5]: inactive
- outcome [6]: inactive
- outcome [7]: inactive
- outcome [8]: inactive
- outcome [10]: inactive

SMILES: CC(C)[C@H](N)C(=O)OCCOCn1cnc2c(=O)[nH]c(N)nc21
- parasite growth remaining, % of DMSO control (lower = more inhibition) [12]: 94%
- parasite growth, % of control (lower = inhibition) [13]: 136%
- growth, % of control [14]: 102%
- outcome [1]: inactive
- outcome [2]: inactive
- outcome [3]: inactive
- outcome [4]: inactive
- outcome [5]: inactive
- outcome [6]: inactive
- outcome [7]: inactive
- outcome [8]: inactive
- outcome [9]: inactive
- outcome [10]: inactive

SMILES: Nc1ncn([C@H]2C[C@H](O)[C@@H](CO)O2)c(=O)n1
- outcome [1]: inactive
- outcome [2]: inactive
- outcome [3]: inactive
- outcome [11]: inactive
- outcome [4]: inactive
- outcome [5]: inactive
- outcome [6]: inactive
- outcome [7]: inactive
- outcome [8]: inactive
- outcome [10]: inactive

SMILES: COCCCOc1ccnc(CS(=O)c2nc3ccccc3[nH]2)c1C (stereo unspecified)
- parasite growth remaining, % of DMSO control (lower = more inhibition) [12]: 74.1%
- parasite growth, % of control (lower = inhibition) [13]: 63.9%
- growth, % of control [14]: 83.7%
- outcome [1]: inactive
- outcome [2]: inactive
- outcome [3]: inactive
- outcome [11]: inactive
- outcome [4]: inactive
- outcome [5]: inactive
- outcome [6]: inactive
- outcome [7]: inactive
- outcome [8]: inactive
- outcome [9]: inactive
- outcome [10]: inactive

SMILES: OCCOCCN1CCN(C2=Nc3ccccc3Sc3ccccc32)CC1
- outcome [1]: inactive
- outcome [2]: inactive
- outcome [3]: inactive
- outcome [11]: inactive
- outcome [6]: inactive
- outcome [8]: inactive
- outcome [9]: inactive
- outcome [10]: inactive
